BAZ2B block: inhibitors of human BAZ2B bromodomain; Q9UIF8; Potency, µM (titrated, usually from 114 µM), for the others: top-dose activity change, negative = inhibition, usual class: inhibitors; AID 504333; 360,000 tested, 4.4% active; AlphaScreen BAZ2B-H3K14Ac peptide displacement; also: % is scaled to controls: 0 for no effect and ±100 for the full control effect; nearly all actives have a fitted effect of over 60% in size
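BAZ2B (50 nM) with biotin-H3(5-23)K14Ac peptide (50 nM) in PBS pH 7.4, 0.01% Tween-20, preformed 30 min, then compound 30 min at room temperature; top concentration 110uM. AlphaScreen streptavidin donor/nickel chelate acceptor beads (10 ug/mL final), 20 min dark, signal read.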
JMJD2A Tudor inh: JMJD2A Tudor domain (human) inhibition; AlphaScreen JMJD2A-Tudor / H3K4me3 peptide binding; Potency, µM (titrated, usually from 114 µM), without a hit: at the highest dose activity change, negative = inhibition, usual class: inhibitors; 390,000 tested, 4.4% active; also: % is scaled to controls: 0 for no effect and ±100 for the full control effect; nearly all actives have a fitted effect of over 50% in size
L3MBTL1 inh: L3MBTL1 (human) inhibition. AlphaScreen L3MBTL1–H3K9me1 peptide binding. Potency, µM (titrated, usually from 57.1 µM), without a hit: at the highest dose activity, negative = inhibition, usual class: inhibitors. 230,000 tested, 0.66% active; also: % is scaled to controls: 0 for no effect and ±100 for the full control effect; nearly all actives have a fitted effect of over 60% in size
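L3MBTL1 (50 nM) pre-complexed 30 min with biotinylated H3(1-15)K9me1 peptide (75 nM), then compounds added for 30 min at room temperature; AlphaScreen streptavidin donor/nickel chelate acceptor beads (10 ug/mL final) read after 30 min dark incubation.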
Sfp inh: Sfp phosphopantetheinyl transferase inhibition. Biochemical Sfp PPTase activity, qHTS. 310,000 tested, 3.5% active. Potency, µM, for inactives: largest response in the series, negative = inhibition, usual class: inhibitors. Q9F4F7;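 also: the enzyme is Sfp with the accession as filed and its product quenches rhodamine fluorescence; 0% = enzyme reaction without inhibitor and -100% = no enzyme wells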
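Compounds were incubated with enzyme (final 15 nM) for 15 min at room temperature before substrate addition started the reaction. Fluorescence at 525 nm excitation, 598 nm emission was recorded immediately and after 30 minutes.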
HP1b binding inh: HP1-beta chromodomain-methylated histone interaction inhibition; 390,000 tested, 0.56% active; AlphaScreen HP1-beta / biotin-H3K9me3 peptide binding; P83916; Potency, µM (series often up to 114 µM), for the others: at the top dose activity change, negative = inhibition, usual class: inhibitors; also: nearly all actives have a fitted effect of over 70% in size
Target sequence (P83916 whole entry, looked up): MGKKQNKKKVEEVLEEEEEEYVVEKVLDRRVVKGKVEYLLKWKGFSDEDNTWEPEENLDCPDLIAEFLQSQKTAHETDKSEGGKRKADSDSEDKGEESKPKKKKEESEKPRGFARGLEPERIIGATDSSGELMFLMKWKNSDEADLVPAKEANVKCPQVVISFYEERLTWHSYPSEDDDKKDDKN
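HP1-beta protein (50 nM final) preincubated 30 min at room temperature with biotinylated H3(1-18)K9me3 peptide (50 nM) in PBS pH 7.4, 0.01% Tween-20, then compound added for 30 min. AlphaScreen streptavidin donor/nickel chelate acceptor beads (10 ug/mL final), 30 min dark, luminescence read.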
G9a block: G9a (human) methyltransferase inhibition; Q96KQ7; G9a H3K9 monomethylation, AlphaScreen, 2 h; Potency, µM (top dose mostly 102 µM), inactives show at the top dose activity, negative = inhibition, most hits filed as inhibitors; 350,000 tested, 8.8% active; also: % is scaled to controls: 0 for no effect and ±100 for the full control effect; nearly all actives have a fitted effect of over 75% in size
Target sequence (Q96KQ7 913-1193 limits assumed): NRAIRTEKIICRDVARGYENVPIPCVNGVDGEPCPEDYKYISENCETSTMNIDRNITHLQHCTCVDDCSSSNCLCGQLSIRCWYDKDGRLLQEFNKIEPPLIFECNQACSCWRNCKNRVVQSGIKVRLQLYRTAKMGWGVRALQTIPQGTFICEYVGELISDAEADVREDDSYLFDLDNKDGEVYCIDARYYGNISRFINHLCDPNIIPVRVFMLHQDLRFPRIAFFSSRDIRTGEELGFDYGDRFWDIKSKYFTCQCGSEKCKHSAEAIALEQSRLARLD
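Chemiluminescent proximity detection of H3K9 monomethylation, read after 10 min bead incubation in the dark. Reaction: 20 nM G9a, 500 nM biotin-H3K9 peptide, 20 uM SAM cofactor, 2 h, room temperature, following 15 min enzyme-compound preincubation.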
* marks the source's active call; other numbers are inactive results; ? = inconclusive; / = not tested or not shown; [ ] = remark or other dose. Sampled rows, rich in hits. Any-hit rate of the full collection: about 12%. Calls follow the shape of the dose curve; as a rule, active = well fitted curve in the direction sought with a large enough effect; inconclusive = small, poorly fitted or top-dose-only effect, or another doubt; inactive = no such curve, though single readings can be large; an effect the other way counts as inactive or inconclusive. Potency is read from the fitted curve at half-maximal effect.

SMILES	BAZ2B block	JMJD2A Tudor inh	L3MBTL1 inh	Sfp inh	HP1b binding inh	G9a block
Cc1ccc(NC(=S)NNC(=S)Nc2ccc(C)cc2C)cc1	-19%	?	-20%	13µM*	?	-28%
CNC(=S)N(CCc1c(C)[nH]c2ccccc12)Cc1cc(OC)c(OC)c(OC)c1	45µM*	?	-4%	-1%	-1%	?
COc1cccc(OC)c1C(=O)N1CCNCC1	9%	-16%	-3%[2.29 µM]	7%	57%	-11%[0.501 µM]
CCOC(=O)c1cccc(NC(=O)C(C)n2c(C)c3cnn(-c4ccccc4)c(=O)c3c2C)c1 (stereo unspecified)	-13%	-9%	/	/	10%	-25%[59 µM]
CC(NC(=O)c1ccccc1)C(=O)NC1=NCCS1 (stereo unspecified)	-3%	?	6%	18%	12%	-12%[59 µM]
O=C(OCC(=O)N1CCN(C(=O)c2ccco2)CC1)c1cc(-c2ccc(Cl)c(Cl)c2Cl)nc2ccccc12	-6%	-13%[57.1 µM]	/	-17%	14%	79µM*
COc1cccc(CN2CCNC(=O)C2CC(=O)NC2CCCC2)c1OC (stereo unspecified)	-16%	-24%	/	9%	9%	40µM*
COc1cccc([C@@H]2Oc3ccc(Br)cc3C(=O)[C@H]2OC(=O)Nc2ccc(C)c(Br)c2)c1	/	/	/	6%	/	/
c1ccc(Cc2nnc3sc(-c4ccc5c(c4)OCO5)nn23)cc1	/	-26%	/	/	?	/
CCOc1ccc2nc(SCC(=O)NC(=O)NCc3ccco3)[nH]c2c1	?	-20%	?	-6%	6%	50µM*
COC(=O)c1ccc(NC(=O)C2CCCO2)cc1 (stereo unspecified)	14%	-13%	6%	5%	23%	-13%
COc1ccc(S(=O)(=O)N2CCN(Cc3ccccc3)CC2)cc1	11%	-12%	-2%	-1%	10%	0%[59 µM]
Cc1ccc(Nc2ncnc3c2nc2n3CCCC2)c(Br)c1	-1%	-9%	/	/	31%	-10%[59 µM]
C/C(=C\c1ccccc1)CN1CCN(C)CC1	?	-100%	-5%	-23%	?	13µM*
COc1ccc(N2CCN(c3csc4ccc(Cl)cc4c3=O)CC2)cc1	50µM*	?	/	/	-13%[57 µM]	-51%[59 µM]
COc1cc(C(=O)N2CCN(S(=O)(=O)c3cccs3)CC2)cc(OC)c1C	50µM*	79µM*	-15%	-54%	32%	4.5µM*
OCCN(Cc1ccccc1)Cc1ccccc1F	25µM*	1.8µM*	31%[11.4 µM]	40µM*	45µM*	2.5µM*
NC(=O)c1ccc(-c2nc(-c3ccc4c(c3)OCO4)c(-c3ccccn3)[nH]2)cc1	/	/	/	6%	/	2%[59 µM]
COc1cccc(/C=N/Nc2nc3ccccc3[nH]2)c1O	4%	?	19%	-9%	12%	/
Cc1ccccc1NCc1ccc([N+](=O)[O-])s1	50µM*	?	-10%	-8%	?	/
Cn1cc(CCCC(=O)NCc2ccccc2Cl)c2ccccc21	4%	-16%	/	/	22%	0%[59 µM]
CCc1ccc2c(c1)NC(c1ccc(OC)cc1)=NC(c1ccncc1)=N2	?	50µM*	/	/	?	-8%[59 µM]
CC(/C=N/NC(=O)c1ccncc1)=C\c1ccc(C(C)C)cc1	-24%	-12%	?	10%	33%	-14%
Cc1nc(SCc2ccccc2F)c2oc3ccccc3c2n1	33%	62%	10%	79µM*	68%	58%[59 µM]
COc1ccccc1C(=O)Nc1nc2ccccc2s1	38%	-4%	34%[2.29 µM]	8%	39%	5%[0.501 µM]
C/C(=N/NC(=O)CNC(=O)c1ccccc1F)c1ccc2c(c1)CCCC2	0%	32µM*	16%	19%	-7%	-3%
Fc1ccc(/C=N/n2c(C3CCCCC3)n[nH]c2=S)cc1	-38%	56µM*	/	?	?	7.1µM*
